Structures are written as SMILES. Screen size: about 310,000 compounds; about 14,000 (4.5%) showed an effect of 50% or more. The effect is printed as a negative number. This is one part of a sample in which strong results are shown more often than they occur.

Data on 88 compounds can be found in article PMC4336329 (PLoS ONE, 2015).
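Further: peak tail current of the secondary pulse compared with the same well before compound.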

Chain of human ether-à-go-go-related gene (hERG) potassium channel (Q12809 whole entry, looked up): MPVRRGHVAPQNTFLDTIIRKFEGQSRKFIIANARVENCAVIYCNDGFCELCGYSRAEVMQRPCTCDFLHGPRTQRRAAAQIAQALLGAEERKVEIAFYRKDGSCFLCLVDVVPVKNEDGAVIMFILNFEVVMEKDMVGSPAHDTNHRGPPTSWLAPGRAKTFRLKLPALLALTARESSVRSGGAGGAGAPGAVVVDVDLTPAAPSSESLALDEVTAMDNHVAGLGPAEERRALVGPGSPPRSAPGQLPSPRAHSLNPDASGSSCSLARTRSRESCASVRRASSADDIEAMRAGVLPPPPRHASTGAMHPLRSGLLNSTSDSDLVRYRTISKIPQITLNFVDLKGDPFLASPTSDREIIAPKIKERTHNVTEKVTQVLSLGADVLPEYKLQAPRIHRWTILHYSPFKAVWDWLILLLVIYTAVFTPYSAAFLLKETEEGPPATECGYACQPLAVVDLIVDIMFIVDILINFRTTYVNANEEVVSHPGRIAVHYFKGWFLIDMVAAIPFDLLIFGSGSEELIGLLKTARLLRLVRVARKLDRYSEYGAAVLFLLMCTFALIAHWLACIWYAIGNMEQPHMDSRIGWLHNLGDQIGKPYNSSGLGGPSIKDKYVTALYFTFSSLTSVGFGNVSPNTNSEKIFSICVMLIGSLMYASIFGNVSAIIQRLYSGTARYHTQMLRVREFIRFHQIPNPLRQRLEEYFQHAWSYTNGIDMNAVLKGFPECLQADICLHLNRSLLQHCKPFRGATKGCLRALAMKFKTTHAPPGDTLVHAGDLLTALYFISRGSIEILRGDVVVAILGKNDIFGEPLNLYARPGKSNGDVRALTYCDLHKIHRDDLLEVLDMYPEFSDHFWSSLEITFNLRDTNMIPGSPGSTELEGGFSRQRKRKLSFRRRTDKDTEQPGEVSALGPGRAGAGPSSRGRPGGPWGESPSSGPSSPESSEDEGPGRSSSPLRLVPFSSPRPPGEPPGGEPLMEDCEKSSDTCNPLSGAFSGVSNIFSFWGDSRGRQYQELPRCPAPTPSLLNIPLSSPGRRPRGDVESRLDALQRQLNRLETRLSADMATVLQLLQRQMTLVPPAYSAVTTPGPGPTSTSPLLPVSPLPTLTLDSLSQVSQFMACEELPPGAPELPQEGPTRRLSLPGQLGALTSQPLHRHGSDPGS

This test addresses human ether-à-go-go-related gene (hERG) potassium channel (human, UniProt Q12809). Description: primary screen, population patch clamp on CHO cells stably expressing hERG; higher = less effect of the substance.
In the case of `CCC(OCC(O)CN1CCCCC1)c1ccccc1.Cl` (stereo not shown), the “hERG current change (%, negative = inhibition) at 10uM” value is reported as 16.9%.
Then `COc1ccccc1N(C)S(=O)(=O)c1ccc(C(=O)OCC(=O)NCCC2=CCCCC2)cc1`, with -4.24%; and `CC(C)(C)c1ccc(C(=O)NCCC(=O)NCc2ccco2)cc1`, with -36.1%; and `CN1CCN(C(=O)c2ccc3c(c2)NC(=O)/C(=C/c2ccccc2)S3)CC1`, with -16%.
For `O=C(NC(Cc1ccccc1)C(=O)O)/C(=C\c1ccc(F)cc1)NC(=O)c1ccccc1` (stereo not shown), the “hERG current change (%, negative = inhibition) at 10uM” value is reported as 11.1%.
In the case of `Cc1ccc(NC(=O)CSc2nnc(-c3ccccn3)n2N)cc1F`, the “hERG current change (%, negative = inhibition) at 10uM” value amounted to -48.5%.
With `Nc1n[nH]c(-c2ccc([N+](=O)[O-])cc2[N+](=O)[O-])n1`, the “hERG current change (%, negative = inhibition) at 10uM” value turned out to be 15.4%.
As to `Cc1ccc2c(c1)c1c3n2CCN(CCC(=O)O)C3CCC1` (stereo not shown), the “hERG current change (%, negative = inhibition) at 10uM” value is listed as -3.49%.
Turning to `O=C(CSc1ccc2nnc(-c3cccnc3)n2n1)Nc1ccc(F)cc1F`, the “hERG current change (%, negative = inhibition) at 10uM” value is -21.5%.
To `CCN1CCN(CCCOc2ccccc2-c2ccccc2)CC1.O=C(O)C(=O)O` belongs -66.6%; to `O=C(Nc1nnc(C2=COCCO2)o1)c1ccc(Br)cc1`, -0.63%.
Take `O=C(N/N=C/c1cccc(Br)c1)C1CC(=O)N(c2ccccc2)C1` (stereo not shown): the “hERG current change (%, negative = inhibition) at 10uM” value is given as 7.68%.
On to `CCN1CCC(n2nccc2NC(=O)c2ccccc2Cl)CC1`, for which the “hERG current change (%, negative = inhibition) at 10uM” value is recorded as -21%.
As for `CSCC(=O)NC1CCCN(C2Cc3ccccc3C2)C1` (stereo not shown), the “hERG current change (%, negative = inhibition) at 10uM” value is -5.38%.
As to `COc1ccc2oc(=O)c(/C(C)=N/Nc3ccccc3)cc2c1`, the “hERG current change (%, negative = inhibition) at 10uM” value is -2.36%.
On to `CC(=O)Nc1cccc(-c2nc3ccccc3[nH]2)c1`, for which the “hERG current change (%, negative = inhibition) at 10uM” value came to 1.87%.
Then `CC(C)NC(=O)C(Cc1ccccc1)N1C(=O)c2ccccc2C1=O` (stereo not shown), with -4.63%.
Then `Cc1ccc(NC(=O)CCCCCN2C(=O)[C@@H]3Cc4ccccc4CN3C2=O)c(C)c1`, with 2.68%; and `O=C(O)C(=O)O.Oc1ccccc1CN1CCN(C(c2ccccc2)c2ccccc2)CC1`, with 17%; and `Nc1c(Cl)ncnc1NCC(O)CO` (stereo not shown), with 17.7%.
Then `Cc1ccc(CNC(=O)c2cc(-c3ccccc3C)n(CC3CC(c4cccc([N+](=O)[O-])c4)=NO3)n2)cc1` (stereo not shown), with 13.6%.
For `O=[N+]([O-])c1cccc(-c2ccc(SCc3ccccn3)nn2)c1`, the “hERG current change (%, negative = inhibition) at 10uM” value is listed as -6.25%.
In the case of `O=C(NCc1cccnc1)C1CC(=O)N(c2ccc(F)cc2)C1` (stereo not shown), the “hERG current change (%, negative = inhibition) at 10uM” value stood at -15.1%.
`COC(=O)[C@@H](NC(=O)NC1CCCc2ccccc21)C(C)C` (stereo partly shown): the “hERG current change (%, negative = inhibition) at 10uM” value was 9.47%.
To `CCOc1ccc(N2C(=O)/C(=C/c3cccs3)N(CC(=O)OC)C2=S)cc1` belongs -28%; to `O=C(N/N=C/c1ccc(F)cc1)c1cccc(NC(=O)c2ccc(F)cc2)c1`, -4.54%; to `CN(CCOc1ccccc1)C(=O)c1ccc(F)c(S(=O)(=O)N2CCOCC2)c1`, -10.8%.
Take `CC(C)(C)NC(=O)/C(=C\C=C\c1ccccc1)NC(=O)c1ccc([N+](=O)[O-])cc1`: the “hERG current change (%, negative = inhibition) at 10uM” value is -35.1%.
Then `Cc1ccc(S(=O)(=O)/C(C#N)=C/c2c(N3CCC(C(N)=O)CC3)nc3c(C)cccn3c2=O)cc1`, with -71.4%; and `Cc1ccc(S(=O)(=O)N2CCN(C(=O)COC(=O)c3c(C)noc3C)CC2)c(C)c1`, with -18.8%; and `O=C(Nc1ccc2snnc2c1)N1CCN(c2ccccc2)CC1`, with -57.2%.
As to `Cc1ccc(Nc2nc(N)nc(CN3CCN(Cc4ccc5c(c4)OCO5)CC3)n2)cc1Cl`, the “hERG current change (%, negative = inhibition) at 10uM” value is -81.2%.
With `Cc1ccc(C)c(N2CCN(S(=O)(=O)c3ccc4c(c3)OCCO4)CC2)c1`, the “hERG current change (%, negative = inhibition) at 10uM” value turned out to be 3.7%.
With `O=C(c1cnc2nc3ccccc3n2c1)c1cc(F)ccc1O`, the “hERG current change (%, negative = inhibition) at 10uM” value is reported as 2.44%.
`N#Cc1ccc(C(=O)NC2CCCc3ccccc32)cc1` (stereo not shown): the “hERG current change (%, negative = inhibition) at 10uM” value is given as -52.8%.
To `CCOc1ccc2c(c1)nc(NCCCO)n2Cc1ccccc1` belongs -20.3%; to `CCn1cc(C(=O)NCc2ccco2)c2cc(OC)c(OC)cc2c1=O`, -20.9%; to `Cc1ccc(-n2nc3c(N4CCC(C(=O)N5CCCCCC5)CC4)nnc(C)c3c2C)cc1`, -68.7%.
For the compound `CC(=O)N1N=C(c2ccc3nccnc3c2)CC1c1ccccc1` (stereo not shown), the “hERG current change (%, negative = inhibition) at 10uM” value is recorded as -34.9%.
Regarding `Cc1ccc(F)cc1NC(=O)N1CCCN(c2ccc(C(F)(F)F)cn2)CC1`, the “hERG current change (%, negative = inhibition) at 10uM” value is -43.3%.
To `COc1ccccc1NC(=O)N1CCN(c2cccc(C(F)(F)F)c2)CC1` belongs -76.6%.
As to `Cn1cccc1-c1nc2ccccc2n1Cc1ccccc1`, the “hERG current change (%, negative = inhibition) at 10uM” value is on record as -29.1%.
Regarding `COc1cccc(NC(=O)CN(C)C(=O)c2oc3c(ccc4ccccc43)c2C)c1`, the “hERG current change (%, negative = inhibition) at 10uM” value was determined as -0.74%.
Regarding `C/C(=N\NC(=O)c1ccc(Br)cc1)c1cccnc1`, the “hERG current change (%, negative = inhibition) at 10uM” value is 5.22%.
Consider `CC(C)CCN1CCN(Cc2ccc(C#CCCO)cc2)CC1CCO` (stereo not shown), for which the “hERG current change (%, negative = inhibition) at 10uM” value is given as -6.37%.
Consider `CCCCNS(=O)(=O)c1ccc2nc(-c3cccs3)cc(C(=O)NCC(OC)OC)c2c1`, for which the “hERG current change (%, negative = inhibition) at 10uM” value is 9.85%.
With `Cc1ccc(NC(=S)N(CCCN2CCN(C)CC2)Cc2cccs2)cc1`, the “hERG current change (%, negative = inhibition) at 10uM” value is given as -51.3%.
`CN(C)C(CNc1ccc(S(C)(=O)=O)cc1[N+](=O)[O-])c1ccccc1` (stereo not shown): the “hERG current change (%, negative = inhibition) at 10uM” value is on record as -12.6%.
With `Fc1ccc(C[n+]2c(-c3ccccc3)cc(-c3ccccc3)cc2-c2ccccc2)cc1.[O-][Cl+3]([O-])([O-])[O-]`, the “hERG current change (%, negative = inhibition) at 10uM” value is given as -71.5%.
Then `Cc1csc(NC(=O)c2nc(-c3ccccc3)n(-c3ccccc3)n2)n1`, with -79.2%; and `C=CCNc1ncnc2c1cnn2-c1ccc(C)cc1C`, with 3.76%.
In the case of `Cc1ccc(S(=O)(=O)N2CCC(C(=O)NNC(=O)c3ccccc3)CC2)cc1`, the “hERG current change (%, negative = inhibition) at 10uM” value is listed as 18.9%.
Then `Cc1ccc(CCN2CC(C(=O)NCCc3ccccc3)CC2=O)cc1` (stereo not shown), with -3.16%; and `Cc1ccc(C)c(N2CCN(CCCNC(=O)Cn3c(=O)c4cccn4c4cccnc43)CC2)c1`, with -59.6%; and `CCn1ccnc1CN1CCCC(C(=O)c2cc(C)c(OC)c(C)c2)C1` (stereo not shown), with -23.2%.
Consider `CC(C)CCNC(=O)c1cc(-c2cccs2)nc2ccccc12`, for which the “hERG current change (%, negative = inhibition) at 10uM” value is 5.1%.
As for `CCCN1CCN(c2ccc([N+](=O)[O-])cc2C#N)CC1`, the “hERG current change (%, negative = inhibition) at 10uM” value is -72%.
Then `c1ccc(N2CCN(Cc3ccc4c(c3)OCO4)CC2)nc1`, with -8.79%; and `Cc1c(C(=O)OC2CCC(C)CC2)[nH]c2c1C(=O)CCC2` (stereo not shown), with -3.25%.
In the case of `OC(CSc1ccccc1Cl)CN1CCN(c2ccccc2F)CC1` (stereo not shown), the “hERG current change (%, negative = inhibition) at 10uM” value is -30.7%.
To `O=[N+]([O-])c1ccc(N(c2ccccc2)c2ccccc2)cc1` belongs 4.46%; to `Cn1nc(C(F)(F)F)c(-c2ccc(Br)cc2)c1NC(=O)c1ccco1`, -63.5%.
As to `COC(=O)c1cccc(C(=O)N2CCC(CO)(CCc3ccccc3)CC2)c1`, the “hERG current change (%, negative = inhibition) at 10uM” value was -13.6%.
Consider `COCCN(C(=S)Nc1ccc(OC)c(Cl)c1)C1CCN(C(C)C)CC1`, for which the “hERG current change (%, negative = inhibition) at 10uM” value worked out at -35.9%.
With `O=C1N(c2ccc(Cl)cc2)C(c2ccc(Cl)cc2)N2CCCN12` (stereo not shown), the “hERG current change (%, negative = inhibition) at 10uM” value amounted to -16.7%.
Turning to `Cc1cc2cc(C(c3nnnn3C3CCCC3)N(Cc3cccnc3)Cc3ccco3)c(=O)[nH]c2cc1C` (stereo not shown), the “hERG current change (%, negative = inhibition) at 10uM” value is listed as -24.3%.
Consider `CC(C)(C)c1nnc(NS(C)(=O)=O)s1`, for which the “hERG current change (%, negative = inhibition) at 10uM” value turned out to be 8.21%.
On to `CCOC(=O)C1(CCc2ccccc2)CCN(Cc2ccc3c(c2)OCCO3)CC1`, for which the “hERG current change (%, negative = inhibition) at 10uM” value is given as -84.4%.
For `CC(=O)c1c(N2CCN(C)CC2)nc(=S)n(-c2cc(C)ccc2C)c1C`, the “hERG current change (%, negative = inhibition) at 10uM” value is reported as 28.7%.
Then `Cc1nc(NC(=O)C2CCCCC2C(=O)O)sc1C` (stereo not shown), with 12%.
As for `CCOCCCNC(=O)c1ccc(-n2c(=S)[nH]c3ccccc3c2=O)cc1`, the “hERG current change (%, negative = inhibition) at 10uM” value was found to be 10.8%.
Then `COc1ccc(C(C)=O)cc1COC(=O)c1cc(C)nc2ccccc12`, with 13.6%.
For `Cc1cc(=O)n2c3ccccc3n(CC(O)CN3CCCCC3)c2c1C#N` (stereo not shown), the “hERG current change (%, negative = inhibition) at 10uM” value was -53.2%.
Consider `CCOC(=O)C1CCCN(CC(=O)Nc2c(C(=O)OC)[nH]c3ccc(C)cc23)C1` (stereo not shown), for which the “hERG current change (%, negative = inhibition) at 10uM” value is -36.1%.
`O=C(O)C1(c2ccccc2)CCN(S(=O)(=O)c2cccs2)CC1`: the “hERG current change (%, negative = inhibition) at 10uM” value is reported as 5.95%.
To `CCN(CC)CCn1c(SCC(=O)NCCC2=CCCCC2)nc2c(sc3ccccc32)c1=O` belongs 35.5%; to `Fc1ccc2nc3c(nc2c1)CCCC3`, 15.3%.
Regarding `O=C(Cn1c(=O)n(CCC(=O)N2CCCCC2)c(=O)c2sccc21)NCc1ccccc1`, the “hERG current change (%, negative = inhibition) at 10uM” value is 5.68%.
To `Cc1cccc(N2N=C(C(=O)Nc3ccc(Cl)c(S(=O)(=O)N4CCOCC4)c3)CCC2=O)c1` belongs -52.4%; to `COc1ccc(N(C(C)C(=O)N/N=C/c2cc(Br)c(C)o2)S(C)(=O)=O)cc1` (stereo not shown), -54%; to `CC(/C=C/C=C/c1ccccc1)=N/NC(=O)c1ccc2c(c1)OCCO2`, 7.79%.
For the compound `COc1ccccc1CC(=O)Nc1ccc(O)cc1C(=O)O`, the “hERG current change (%, negative = inhibition) at 10uM” value turned out to be 0.828%.
To `CC(C)N1CCN(Cc2cccc(-n3cccn3)c2)CC1CCO` (stereo not shown) belongs -12.3%; to `Cc1ccc(OCC(O)CN2CCN(c3ccccn3)CC2)c(C)c1.Cl` (stereo not shown), -60.5%; to `C=CCCCCCCCCC(=O)N1CCN(c2cc3c(cc2F)c(=O)c(C(=O)O)cn3CC)CC1`, 5.07%.
Consider `CCc1ccc2nc(N(CCCN(C)C)C(=O)c3ccc(S(=O)(=O)N(C)C4CCCCC4)cc3)sc2c1.Cl`, for which the “hERG current change (%, negative = inhibition) at 10uM” value is given as 8.35%.
As to `COc1ccc(NCC(=O)N/N=C/c2cc([N+](=O)[O-])ccc2N2CCCC2)cc1`, the “hERG current change (%, negative = inhibition) at 10uM” value is listed as -7.82%.
With `CCOC(=O)C1CCN(/C=C2/C(=O)NC(=S)N(c3cccc(OC)c3)C2=O)CC1`, the “hERG current change (%, negative = inhibition) at 10uM” value is on record as 19.4%.
